An excerpt weighted towards active compounds, which were near 5.5% of everything screened.
RORg inh: inhibitors of mouse ROR gamma transcriptional activity; P51450; Drosophila S2 Gal4-RORgamma UAS-luciferase reporter, 20 h; Potency, µM (titrated, usually from 53.6 µM), for inactives: top-dose activity change, negative = inhibition, most hits filed as inhibitors; actives 5.4% (n = 310,000); AID 2551; also: potency is read from the fitted curve at half-maximal effect; % is scaled to controls: 0 for no effect and ±100 for the full control effect; nearly all actives have a fitted effect of over 60% in size
Target sequence (P51450 whole entry, looked up, the tested form may be a part): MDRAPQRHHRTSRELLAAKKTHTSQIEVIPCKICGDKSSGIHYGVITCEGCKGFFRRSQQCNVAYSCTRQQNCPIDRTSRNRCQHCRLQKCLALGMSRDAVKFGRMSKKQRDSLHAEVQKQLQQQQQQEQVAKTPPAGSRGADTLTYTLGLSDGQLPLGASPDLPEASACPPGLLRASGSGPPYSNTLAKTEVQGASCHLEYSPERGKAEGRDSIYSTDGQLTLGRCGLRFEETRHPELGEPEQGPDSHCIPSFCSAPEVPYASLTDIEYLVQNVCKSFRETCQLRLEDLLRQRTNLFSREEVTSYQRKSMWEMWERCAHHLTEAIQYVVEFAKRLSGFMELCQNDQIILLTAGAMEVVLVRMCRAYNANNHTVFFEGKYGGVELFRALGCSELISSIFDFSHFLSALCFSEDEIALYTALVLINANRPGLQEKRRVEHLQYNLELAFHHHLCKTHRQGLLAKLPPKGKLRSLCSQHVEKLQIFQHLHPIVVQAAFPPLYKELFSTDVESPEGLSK
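Luciferase reporter read in Schneider cells carrying Gal4-RORγ (mouse) and UAS-Photinus luciferase; cells given compound 1 h before 700 uM copper sulfate induction, then incubated 20 h at ambient temperature.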
CtBP-E1A blk: blocks the CtBP interaction with E1A | AlphaScreen GST-E1A/His-CtBP binding, 1536-well; active compounds read low | activity change, % (concentration not given with the values) | actives 0.49% (n = 340,000) | AID 651724; in the data active = activity change below about -65%; inconclusive = mostly about -30% to -63%; also: % is scaled to controls: 0 for no effect and ±100 for the full control effect
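In 5 uL wells, 23 nL compound meets equimolar GST-E1A and His-CtBP (5X stock 125 nM each) for 2 h, 37 °C. Beads (5X, 50 ug/mL) then 1 h, 37 °C, dark.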
Six1-Eya2 inh: inhibitors of human Six1/Eya2 interaction | Q15475+O00167 | AlphaScreen GST-Six1/His-Eya2 binding, biochemical; active compounds read low | activity change, % (concentration not given with the values) | actives 0.56% (n = 360,000) | AID 651725; in the data active = activity change below about -65%; inconclusive = mostly about -30% to -63%; also: % is scaled to controls: 0 for no effect and ±100 for the full control effect
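AlphaScreen with GST-Six1 and His-Eya2 (5X mix: 250 nM and 500 nM), glutathione donor and nickel acceptor beads; buffer 50 mM Tris pH 8.0, 300 mM NaCl, 1 mM TCEP; 1 h at 37 C in the dark.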
CBFb-RUNX1 inh: inhibitors of human CBF-beta and RUNX1 interaction; AlphaScreen CBFb-His/RUNX1-biotin binding, biochemical; 230,000 tested, under 10 active; Potency, µM (series often up to 59.8 µM), without a hit: at the top dose activity, negative = inhibition, usual class: inhibitors; Q01196+Q13951; AID 1477; also: % of control where 0% means no effect
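Read-out: AlphaScreen. Format: His-CBF-beta with biotinylated RUNX1 (30 nM each) preincubated 20 min, compound 15 min, Ni-chelate plus streptavidin beads 90 min; room temperature throughout.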
MBNL1 CUG block: inhibitors of human MBNL1 binding to CUG repeat RNA | Q9NR56 | TR-FRET MBNL1-His/biotin-(CUG)12 binding, 665/545 ratio | Potency, µM (top dose mostly 57.5 µM), without a hit: at the highest dose activity change, negative = inhibition, actives largely listed as inhibitors | actives 0.036% (n = 280,000) | AID 2675; active = well fitted inhibition curve with a large enough effect in the signal ratio, with a control signal flat, not every such curve was filed as active; inconclusive = small, poorly fitted or top-dose-only effect, or effect the other way, or a change in a side signal; inactive = no such curve, though single readings can be large or run the other way; the % refers to the signal ratio; also: potency is read from the fitted curve at half-maximal effect; % is scaled to controls: 0 for no effect and ±100 for the full control effect
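Compound titration spanned 92 nM–58 uM against the MBNL1-His/biotin-(CUG)12 complex. After 60 min at room temperature with 5 nM streptavidin-XL665 and 0.055 ng/ul terbium anti-His, ratiometric 665/545 nm emission (Ex 340 nm) normalized to controls.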
Gal4-VP16 FLuc: counter-screen for ROR gamma inhibitors: Gal4-VP16 reporter; actives 3.5% (n = 310,000); AID 2546; Potency, µM (titrated, usually from 53.6 µM), without a hit: at the top dose activity, negative = inhibition, actives largely listed as inhibitors; Drosophila S2 Gal4-VP16 UAS-luciferase, luminescence, 20 h;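 also: Gal4-VP16 expression switched on by copper sulfate through the metallothionein promoter; potency is read from the fitted curve at half-maximal effect; % is scaled to controls: 0 for no effect and ±100 for the full control effect; nearly all actives have a fitted effect of over 50% in size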
Starred values were filed as active, the others as inactive; ? = inconclusive; . = no result given; [ ] = dose if it differs, or a comment. Unless noted, calls follow the shape of the dose curve; as a rule, active = well fitted curve in the direction sought with a large enough effect; inconclusive = small, poorly fitted or top-dose-only effect, or another doubt; inactive = no such curve, though single readings can be large; an effect the other way counts as inactive or inconclusive.

SMILES | RORg inh | CtBP-E1A blk | Six1-Eya2 inh | CBFb-RUNX1 inh | MBNL1 CUG block | Gal4-VP16 FLuc
CC(=O)NC1CC2CCCC(C1)N2C(=O)Nc1cccc(Cl)c1 (configuration not stated) | . | 4 | 4 | . | . | .
Cc1ccc(C)c(NC(NC(=O)c2ccccn2)C(Cl)(Cl)Cl)c1 (configuration not stated) | 17% | 4 | 0 | 9% | -8% | 6%
CCCCn1c(CN2CCN(c3ccccc3)CC2)nc2c1c(=O)n(C)c(=O)n2C | -7% | -4 | 0 | 9% | 2% | 6.3µM*
Cc1cccc(-n2c(-c3ccco3)n[nH]c2=S)c1 | 11µM* | 1 | 1 | -4% | 37% | ?
CCn1nc(C)cc1-c1nnc(Sc2ncc([N+](=O)[O-])s2)n1C | 5µM* | . | ? | . | ? | 4.5µM*
CC1CCc2sc(NC(=O)c3ccc(N4C(=O)CCC4=O)cc3)c(C(N)=O)c2C1 (configuration not stated) | -1% | 2 | -2 | . | 2% | -23%
S=c1[nH]cc(-c2ccc(Cl)cc2)n1Cc1ccccc1 | 2.5µM* | 9 | 2 | -2% | . | 2.8µM*
O=C(Nc1nc(-c2ccccn2)cs1)C1CC1 | 16µM* | -72* | ? | ? | 1% | ?
O=C(NNc1ccc([N+](=O)[O-])cc1)c1ccccc1Cl | 19% | . | 4 | -1% | ? | -16%
O=C1COc2ccc(N3C(=O)C=CC3=O)cc2N1 | 6.3µM* | . | . | ? | 4% | 10µM*
O=c1c(O)c(-c2ccc3c(c2)OCO3)oc2ccccc12 | 6.3µM* | -1 | 4 | 2% | 2% | 11µM*
CN(C)c1ccc(C(c2ccc(N(C)C)cc2)C(O)c2ccccc2)cc1 (configuration not stated) | . | -2 | -65* | . | . | .
COc1ccccc1CN1CCCC2(CCN(C(=O)c3ccncc3)CC2)C1 | -19% | . | . | . | . | 5%
CCC(C)[C@@H](NC(=O)OC(C)(C)C)c1nnc(S(=O)(=O)Cc2cccc(C)c2)o1 (some centres not stated) | 3.2µM* | 7 | 6 | 0% | -8% | 5µM*
CCCn1c(NC(=O)C2CCN(C(=O)c3ccc(F)cc3)CC2)nc2ccccc21 | 7.1µM* | -21 | -6 | . | -4% | 8.9µM*
COc1ccccc1N1C(=O)c2ccc(C(=O)Nc3cccc(C(C)=O)c3)cc2C1=O | 11% | 0 | -4 | . | 17% | 1%
COc1ccc(NS(=O)(=O)c2cn(C)cn2)cc1OC | 17% | . | 1 | . | 0% | -19%
COc1ccc(N2CC(C(=O)NCCc3ccc(Cl)cc3)CC2=O)cc1 (configuration not stated) | -3% | -2 | 0 | . | -1% | 7%
CCOc1ccc2nc(NC(=O)c3cnccn3)sc2c1 | 1.6µM* | -5 | 9 | 0% | -1% | ?
COc1cccc(-n2nnnc2SCC(=O)Nc2ccc(NC(C)=O)cc2)c1 | -34% | -12 | -3 | . | -8% | -9%
O=C(N/N=C/c1[nH]c2ccccc2c1Cl)c1cccc(Br)c1 | 3.2µM* | 3 | 10 | 8% | -1% | 7.9µM*
CCCC1OC2CC3C4CCC5=CC(=O)C=CC5(C)C4C(O)CC3(C)C2(C(=O)O)O1 (configuration not stated) | 14µM* | 5 | -1 | . | -2% | -10%
O=CN/C=C/c1cc(O)ccc1O | 11µM* | -7 | -17 | . | 15% | 16µM*
CC1(C)CC(=S)Nc2ccccc2S1 | 2.8µM* | 3 | -5 | -2% | -1% | 5µM*
O=C1COc2ccc(C(=O)CSc3nc4ccccc4c(=O)n3-c3ccc(Cl)c(Cl)c3)cc2N1 | -29% | -9 | 15 | 5% | -7% | 6%
SMILES | RORg inh | CtBP-E1A blk | Six1-Eya2 inh | CBFb-RUNX1 inh | MBNL1 CUG block | Gal4-VP16 FLuc
COc1ccc(NS(=O)(=O)c2ccc(N3C(=O)CCC3=O)cc2)cc1 | 43% | -13 | -8 | 3% | ? | 2%
CCn1cc(CN2CCC(C(=O)Nc3ccc(Oc4ccccc4F)cc3)CC2)cn1 | . | -9 | 2 | . | . | .
COc1cccc(CNC(=O)c2ccc(NC(=O)CC3SC(N4CCCC4)=NC3=O)cc2)c1 (configuration not stated) | . | -1 | -12 | . | . | .
c1ccc(CCn2cnc3ccccc32)cc1 | 13µM* | 2 | -5 | -14% | . | ?
O=C(NCCc1ccccn1)c1ccc2nc(Cc3ccccc3F)oc2c1 | 41% | 0 | 22 | . | 4% | 20%
CCN(CC)S(=O)(=O)c1ccc(O)c(NS(=O)(=O)c2ccccc2F)c1 | 10µM* | -2 | 4 | 3% | -8% | -29%
COc1ccc(-c2nc3ccccn3c2NC2CCCCC2)cc1SC1CCCCC1 | . | -13 | -16 | . | . | .
O=C(NNc1c2ccccc2nc2ccccc12)c1ccc(O)cc1O | 4% | -84* | -84* | . | ? | -24%
C[C@H](NC(=O)c1nc[nH]c1C(=O)NCC(=O)OCc1ccccc1)C(=O)OCc1ccccc1 | ? | -5 | 1 | . | 11% | -17%
CCOC(=O)C1(C)Oc2ccccc2C(C(=O)OC)=C1C(=O)OC (configuration not stated) | 10% | 2 | 0 | -6%[89.1 µM] | . | 1%
CC1CC(C)(C)NC(=S)N1CC(=O)N(C)Cc1ccccc1 (configuration not stated) | 18µM* | 1 | -15 | -25% | . | -20%
O=C(Nc1nnc(-c2ccco2)o1)c1cccc(Cl)c1 | 3.5µM* | 13 | 0 | -23% | -2% | 2.8µM*
COc1ccc(OCC(=O)Sc2ccc(C)cc2)cc1 | 3.2µM* | 5 | -1 | 3% | 2% | 1%
CCOc1ccc(CNC(=S)Nc2ccccc2)cc1Cl | 5.6µM* | -1 | -9 | . | 0% | 5.6µM*
O=C(Nc1nnc(C2=COCCO2)o1)c1cccc([N+](=O)[O-])c1 | 1µM* | -5 | 2 | . | 9% | 4µM*
CC1CCCCC1NC(=O)CCCn1c(=S)[nH]c2ccsc2c1=O (configuration not stated) | 18µM* | 0 | 2 | . | -2% | ?
COC(=O)c1ccccc1NC(=S)NC(C)=O | ? | 10 | -1 | 0% | -4% | 22%

High-throughput results: PubChem BioAssay, National Center for Advancing Translational Sciences (NCATS)
